Results reported in the supplement of paper PMC6555819.

Columns and labels:
Experiment in all cases: PBM binding z-score (relative to random genomic background probes); higher = stronger binding; sequences stand for … in GC…GCGATTGACAGCGTAGAATGAAGG
[1] = system: FXR:RXRa (NR concentration 270 nM, RXRa partner concentration 90 nM)
Method in brief: (§1)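 Binding z-scores were set against random background probes. The data came from custom Agilent 4×180K protein-binding microarrays carrying double-stranded probes with 34-nt variable regions, incubated 1 h with ligand-free nuclear receptor dimers. Partner-specific antibodies detected binding, and scanned fluorescence was regression-normalized.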

[2] = system: LXRa:RXRa (NR concentration 270 nM, RXRa partner concentration 90 nM)
Method in brief: as §1

[3] = system: LXRa homodimer (NR concentration 270 nM)
Method in brief: as §1

[4] = system: LXRb:RXRa (NR concentration 270 nM, RXRa partner concentration 90 nM)
Method in brief: as §1

[5] = system: LXRb homodimer (NR concentration 270 nM)
Method in brief: as §1

[6] = system: PPARa:RXRa (NR concentration 270 nM, RXRa partner concentration 90 nM)
Method in brief: as §1

[7] = system: PPARg:RXRa (NR concentration 180 nM, RXRa partner concentration 90 nM)
Method in brief: as §1

[8] = system: PPARg:RXRa 270nM:90nM, anti-RXR (NR concentration 270 nM, RXRa partner concentration 90 nM)
Method in brief: as §1

[9] = system: PPARg:RXRa 30nM:10nM, anti-RXR (NR concentration 30 nM, RXRa partner concentration 10 nM)
Method in brief: as §1

[10] = system: PPARg:RXRa 90nM:30nM, anti-RXR (NR concentration 90 nM, RXRa partner concentration 30 nM)
Method in brief: as §1

[11] = system: PPARg:RXRa DBDmut IVT, anti-RXR (DBD mutation: RXRa K156A/R161A, NR concentration 270 nM, RXRa partner concentration 90 nM)
Method in brief: as §1

[12] = system: PPARg:RXRa IVT, anti-PPARg (NR concentration 270 nM, RXRa partner concentration 90 nM)
Method in brief: as §1

[13] = system: PPARg DBDmut:RXRa IVT, anti-PPARg (DBD mutation: PPARg1 K132A/R137A, NR concentration 270 nM, RXRa partner concentration 90 nM)
Method in brief: as §1

[14] = system: PPARg DBDmut IVT, anti-PPARg (DBD mutation: PPARg1 K132A/R137A, NR concentration 270 nM)
Method in brief: as §1

[15] = system: PPARg homodimer (NR concentration 180 nM)
Method in brief: as §1

[16] = system: PXR:RXRa (NR concentration 270 nM, RXRa partner concentration 90 nM)
Method in brief: as §1

[17] = system: PXR homodimer (NR concentration 270 nM)
Method in brief: as §1

[18] = system: RARa:RXR (NR concentration 270 nM, RXRa partner concentration 90 nM)
Method in brief: as §1

[19] = system: RARa homodimer (NR concentration 270 nM)
Method in brief: as §1

[20] = system: RARb:RXRa (NR concentration 270 nM, RXRa partner concentration 90 nM)
Method in brief: as §1

| Sequence | PBM binding z-score [1] | PBM binding z-score [2] | PBM binding z-score [3] | PBM binding z-score [4] | PBM binding z-score [5] | PBM binding z-score [6] | PBM binding z-score [7] | PBM binding z-score [8] | PBM binding z-score [9] | PBM binding z-score [10] | PBM binding z-score [11] | PBM binding z-score [12] | PBM binding z-score [13] | PBM binding z-score [14] | PBM binding z-score [15] | PBM binding z-score [16] | PBM binding z-score [17] | PBM binding z-score [18] | PBM binding z-score [19] | PBM binding z-score [20] |
| --- | --- | --- | --- | --- | --- | --- | --- | --- | --- | --- | --- | --- | --- | --- | --- | --- | --- | --- | --- | --- |
| ATTGAAAGGTCGAGGTGAGTATAGAGAAAGGGAA | 4.46 | 3.8 | 0.427 | 2.93 | 1.15 | 4.7 | 4.5 | 3.84 | 1.72 | 3.01 | 0.763 | 2.77 | 1.27 | 1.65 | 2.49 | 2.7 | 0.738 | 3.64 | 1.83 | 4.28 |
| TCTTGTAGATCAAGCAGGTTAACAAAGCCTGAGT | 0.489 | 0.545 | 0.00608 | 0.81 | -0.426 | 0.99 | -0.0763 | 1.23 | 2.44 | 2.04 | 1.57 | 0.741 | 0.45 | 0.44 | 0.0405 | 0.699 | 0.326 | 0.629 | -0.263 | 0.298 |
| GCTTACGGGGCAAAGGTTATAGCATGAATAGAAT | 2.32 | 2.71 | 0.016 | 3.48 | 0.208 | 5.38 | 8.91 | 8.3 | 7.37 | 9.06 | 3.33 | 4.27 | 0.825 | 1.35 | 2.67 | 2.99 | 0.0717 | 4.63 | 0.155 | 2.32 |
| CCGACTGGAGCAAGGTTACCATAACGCACAGCCA | -0.0203 | 0.559 | 0.116 | 0.511 | -0.797 | 1.01 | 1.3 | 1.66 | 0.181 | 0.892 | 1.3 | 0.76 | -0.802 | -0.726 | 0.608 | 0.248 | -0.0714 | 0.527 | -0.0817 | 0.876 |
| ATCTCTAGATAACAAGTTCAGTGAAAGAGAGGAC | 0.459 | 0.495 | 0.398 | 0.384 | 0.4 | 0.365 | 0.657 | 0.541 | 0.363 | 0.315 | -0.504 | 0.236 | 0.623 | 0.272 | 0.186 | 1.26 | 1.72 | 0.0962 | 0.589 | 1 |
| CCTATTAGTTGACCGTAAGGGCAACCGAAGCTCG | 1.88 | 0.908 | 0.863 | 0.769 | 0.64 | 0.834 | 0.00382 | 0.48 | -0.271 | -0.155 | 0.0924 | 0.672 | 0.0839 | -0.0421 | 1.63 | 0.919 | 0.939 | 1.35 | 1.56 | 1.91 |
| AGAATGAGGTTATTAAGAGCAGGGAATTGCGGTC | 1.73 | 1.76 | 0.247 | 1.32 | 0.0744 | 2.77 | 1.58 | 1.87 | 0.503 | 1.45 | 2.93 | 2.39 | 0.24 | -0.178 | 0.998 | 1.08 | 0.932 | 1.42 | 0.134 | 1.47 |
| GGAACGAGTGCATTCGAGTTGATAGCATGGCGAT | -0.159 | 0.374 | -0.89 | -0.659 | -1.1 | -0.426 | 0.302 | -0.652 | -0.79 | -1.09 | -0.308 | -0.6 | -1.05 | -0.767 | -1.32 | 2.91 | 3.49 | -0.0398 | -1.2 | -0.311 |
| GGAACGAGGGCAAGTTGATAGGAGAGTTTGATGG | 0.63 | 0.287 | -0.48 | 0.289 | -0.332 | 1.81 | 1.05 | 0.946 | 0.0757 | 0.63 | 3.49 | 2.69 | -0.522 | 0.0128 | 0.664 | 0.817 | 1.15 | 0.165 | -0.204 | 2.63 |
| ATCTCTAGGTAAGACTCAGTCCAGTGAAGAACGC | 0.392 | 0.554 | -0.00583 | -0.0175 | 0.668 | -0.0468 | 0.17 | 0.258 | 0.405 | 0.142 | 1.91 | 1.22 | -0.449 | 2 | 0.717 | -0.0905 | 0.481 | -0.0301 | 0.973 | 0.0795 |
| TAGCCTAGGTCATTCAGGGGCCAGTATCGAAAGC | 4.39 | 3.78 | 0.945 | 3.2 | 1.1 | 3.76 | 1.95 | 2.11 | 0.0848 | 0.958 | 1.77 | 2.83 | 0.988 | -0.403 | 1.28 | 2.47 | 0.344 | 3.36 | -0.599 | 3.67 |
| CCTACGGGGCCATCAGGTCATTGATATCAACGTT | 2.38 | 1.72 | 0.922 | 1.91 | -0.245 | 2.46 | 1.25 | 1.88 | 0.224 | 0.958 | 1.08 | 2.4 | -0.644 | -0.657 | 1.9 | 2.18 | 0.639 | 2.97 | 0.686 | 2.86 |
| CCGACTGGGGCAAAGGTAACCATACTCAGTACGA | 0.167 | 0.164 | -0.55 | 0.446 | -1.32 | 4.5 | 8.83 | 7.71 | 7.84 | 8.13 | 4.95 | 5.05 | -0.085 | -0.917 | 0.706 | 0.067 | -0.401 | 1.14 | -0.0329 | 0.906 |
| CGTCCAAGGTCAGAGAGGGCAGTGAATGCCGAGT | 5.26 | 3.77 | 0.447 | 2.71 | -0.0412 | 4.26 | 2.13 | 2.88 | 0.148 | 1.46 | 2.19 | 2.6 | -0.519 | -0.66 | 1.84 | 3.91 | 6.38 | 3.14 | 0.679 | 4.88 |
| TTACCAAGGTGAAAGTCGTTGATCCCTCTGTAGA | 0.729 | 0.757 | -0.418 | 0.587 | -0.747 | 2.1 | 0.615 | 1.61 | 0.371 | 1.12 | 1.87 | 2.87 | 0.179 | 0.266 | -0.0514 | 0.456 | -0.651 | 1.1 | -0.221 | 1.67 |
